Assay results published in PubChem BioAssay (Tox21).
Several values for one entry are separate records, joined by “and”; a condition that tells them apart may be missing. Identical values can stand only once. Results filed as inconclusive are left out. Where a structure was tested more than once in an assay, its records may differ in their call. Activity calls are given as the source filed them. Unless noted, calls follow the shape of the dose curve; as a rule, active = well fitted curve in the direction sought with a large enough effect in the repeat runs; inconclusive = weak or mixed curves; inactive = no such curve, though single readings can be large; an effect the other way counts as inactive or inconclusive.

Legend:
[1] = qHTS assay to identify small molecule antagonists of the estrogen related receptor (ERR) signaling pathway from Tox21 library - cell viability counter screen (AID 1224834); also: nearly all actives have a fitted effect of over 30% in size
How it was run: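 After 17.5 h of compound exposure at 37 C, ERR cells are incubated with CellTiter-Fluor for 30 min and fluorescence intensity serves as the viability measure.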

[2] = qHTS assay to identify small molecule agonists of the constitutive androstane receptor (CAR) signaling pathway - cell viability counter screen (AID 1224836); also: nearly all actives have a fitted effect of over 45% in size; also: potency is read from the fitted curve at half-maximal effect
How it was run: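 Fluorescence from CellTiter-Fluor indicates live cells after 23 h exposure. The human hepatoma line expresses hCAR and a CYP2B6-2.2kb reporter. Incubation medium contains 0.75 uM PK11195 (final).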

[3] = qHTS assay to identify small molecule antagonists of the constitutive androstane receptor (CAR) signaling pathway - cell viability counter screen (AID 1224837); also: nearly all actives have a fitted effect of over 45% in size
How it was run: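 Counter screen run in HepG2-CYP2B6-hCAR cells: 4 hr settle, compound titration (15 concentrations) with 50 nM CITCO, 23 hr at 37 C/5% CO2, CellTiter-Fluor fluorescence.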

[4] = qHTS assay to identify small molecule antagonists of the estrogen related receptor signaling pathway with the pleiotropic PPARgamma coactivator (PGC) from Tox21 10K library - cell viability counter screen (AID 1224840; active = well fitted cell-killing curve with a large enough effect in the repeat runs, not every such curve was filed as active; also: nearly all actives have a fitted effect of over 40% in size)
How it was run: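 Following seeding of 2,000 PGC/ERR cells/well and 6 hours' incubation, test compounds were delivered in DMSO. The plates then sat 17.5 hours at 37 C before a fluorogenic live-cell protease reagent (CellTiter-Fluor) was read after 30 min.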

[5] = qHTS assay to identify small molecule antagonists of the estrogen related receptor signaling pathway with the pleiotropic PPARgamma coactivator (PGC) from Tox21 10K library (AID 1224841; call rule not given here; also: actives are mostly falling curves and most rising ones were filed inactive; nearly all actives have a fitted effect of over 50% in size)
How it was run: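 qHTS antagonist format: PGC/ERR cells, 2k/well, compound in DMSO by pin transfer after 6 h attachment, 18 h treatment at 37 C, One-Glo luminescence read at 30 min.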

[6] = qHTS assay to identify small molecule agonists of the estrogen related receptor signaling pathway with the pleiotropic PPARgamma coactivator (PGC) from Tox21 10K library (AID 1224842); also: nearly all actives have a fitted effect of over 15% in size; also: potency is read from the fitted curve at half-maximal effect
How it was run: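 Luminescence from One-Glo (30 min, room temperature) measured after PGC/ERR cells had 18 h at 37 C with pinned compound (23 nL in DMSO). Cells had been seeded at 2,000 per well and pre-incubated 6 h.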

[7] = target: Thyrotropin receptor (Homo sapiens) (UniProt P16473); assay: qHTS assay to identify small molecule agonists of the thyroid stimulating hormone receptor (TSHR) signaling pathway (AID 1224843; calls by dose curve; also: nearly all actives have a fitted effect of over 45% in size)
How it was run: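 HEK293 cells stably bearing the thyrotropin receptor were plated at 800 cells/well and challenged with compound (30 min, RT). Accumulated cAMP was quantified via cAMP-d2 competing for cryptate-tagged antibody.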

[8] = qHTS assay to identify small molecule agonists of the hypoxia (HIF-1) signaling pathway - cell viability counter screen (AID 1224844; calls by dose curve; also: nearly all actives have a fitted effect of over 50% in size)
How it was run: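 Cells (HRE-bla ME-180, 2,000 per well) sat 5 hrs at 37C, got compound for 17 hrs, were read for CCF4-AM FRET, and were finally lysed with CellTiter-Glo for a 30 min room-temperature luminescence read.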

[9] = qHTS assay to identify small molecule agonists of H2AX (AID 1224845; active = well fitted activation curve with a large enough effect in the signal ratio in the repeat runs, not every such curve was filed as active; the % refers to the signal ratio)
How it was run: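 Phospho-H2AX Ser139 measured by HTRF (ex 320 nm; em 665 and 620 nm) after 24 hr antibody incubation. Compounds, 15 concentrations, 0.76% DMSO, were applied to CHO-K1 cells for 3hr at 37C before lysis.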

[10] = qHTS assay to identify small molecule agonists of the hypoxia (HIF-1) signaling pathway (AID 1224846; active = well fitted activation curve with a large enough effect in the signal ratio in the repeat runs, not every such curve was filed as active; the % refers to the signal ratio)
How it was run: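 A low-serum medium (0.5% dialyzed FBS) holding 2,000 HRE-bla ME-180 cells per well is preincubated for 5 hrs, dosed with compounds by pintool, and kept a further 17 hrs at 37C, 5% CO2 before CCF4-AM FRET detection of beta-lactamase.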

[11] = qHTS assay to identify small molecule agonists of H2AX - cell viability counter screen (AID 1224847; calls by dose curve; also: top concentration of the series differs between compounds; nearly all actives have a fitted effect of over 30% in size)
How it was run: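 Viability of CHO-K1 (wild type) cells after 3 hr compound exposure was measured by CellTiter-Glo luminescence.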

[12] = qHTS assay to identify small molecule antagonists of the estrogen related receptor (ERR) signaling pathway from Tox21 library (AID 1224848); also: nearly all actives have a fitted effect of over 50% in size
How it was run: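 Reading was by luminescence 30 min after ONE-Glo addition. Before that, ERR cells at 2,000 per well had rested 6 h at 37 C/5% CO2 and then received pin-tooled compounds in DMSO for 18 h at 37 C.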

[13] = qHTS assay to identify small molecule agonists of the estrogen related receptor (ERR) signaling pathway from Tox21 library (AID 1224849; calls by dose curve; also: nearly all actives have a fitted effect of over 15% in size); details: ERR reporter cell line, ONE-Glo luciferase, 18 h; at 92.4 µM (top of the series)
How it was run: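 Screening used an NTP-provided ERR luciferase cell line. Compounds in DMSO were added 6 h after seeding and left 18 h at 37 C before a 30 min ONE-Glo step and luminescence reading.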

[14] = qHTS RealTime-Glo MT Cell Viability Assay in HEK293 cells - 32 hour (AID 1224868); also: nearly all actives have a fitted effect of over 50% in size; also: potency is read from the fitted curve at half-maximal effect
How it was run: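 HEK293 cells seeded with NanoLuc/prosubstrate reagent, rested 5 h at 37 C, then dosed and kept at 37 C up to 40 h. Nonlytic real-time luminescence from viable cells read at 0, 8, 16, 24, 32 and 40 h.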

[15] = A CellTox Green Cytotoxicity Assay to monitor cytotoxicity in HEK293 cells - 0 hour (AID 1224869); also: nearly all actives have a fitted effect of over 50% in size
How it was run: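 Fluorescence intensity, read at 0, 8, 16, 24, 32 and 40 h of compound treatment, reflected dye binding to DNA of dead HEK293 cells; compounds (23 nL, DMSO) were added 5 h after plating cells with reagent.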

[16] = qHTS RealTime-Glo MT Cell Viability Assay in HepG2 cells - 24 hour (AID 1224867); also: nearly all actives have a fitted effect of over 50% in size
How it was run: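 HepG2 cells (600/well) were dispensed with RealTime-Glo reagents, incubated 5 h at 37 °C, then treated with compounds in DMSO for up to 40 h. Nonlytic NanoLuc luminescence reflecting viable cells was read at each stated time point.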

[17] = target: Nuclear receptor subfamily 1 group I member 3 (Homo sapiens) (UniProt Q14994); assay: qHTS assay to identify small molecule antagonists of the constitutive androstane receptor (CAR) signaling pathway (AID 1224838);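 also: HepG2 cells stably expressing hCAR with CYP2B6 luciferase reporter stimulated by CITCO; nearly all actives have a fitted effect of over 40% in size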; also: potency is read from the fitted curve at half-maximal effect
How it was run: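 Cell line: HepG2 double-stable for hCAR and CYP2B6-2.2kb reporter. Agonist: CITCO, 50 nM final. Compounds: 15 concentrations, 24 h, 37 C. Detection: ONE-Glo luminescence.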

[18] = target: Nuclear receptor subfamily 1 group I member 3 (Homo sapiens) (UniProt Q14994); assay: qHTS assay to identify small molecule agonists of the constitutive androstane receptor (CAR) signaling pathway (AID 1224839); also: nearly all actives have a fitted effect of over 15% in size; also: potency is read from the fitted curve at half-maximal effect;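 as to activation: HepG2 cells stably carrying human CAR and a CYP2B6 luciferase reporter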
How it was run: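 Stable hCAR/CYP2B6-2.2kb HepG2 line in DMEM with 10% FBS; compounds (15 concentrations) and 0.75 uM PK11195 final, 24 h at 37 C/5% CO2, then ONE-Glo luminescence after 30 min.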

[19] = target: Luciferin 4-monooxygenase (Photinus pyralis) (UniProt P08659); assay: qHTS assay to identify small molecule inhibitors of firefly luciferase (AID 1224835); also: nearly all actives have a fitted effect of over 25% in size
How it was run: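 Inhibition of purified Photinus luciferase is measured by luminescence. Substrate levels (D-luciferin, ATP) sit at their KM values. Each compound is tested in a concentration series.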
% is scaled to controls: 0 for no effect and ±100 for the full control effect.

Nuclear receptor subfamily 1 group I member 3 (Homo sapiens), sequence (Q14994 whole entry, looked up): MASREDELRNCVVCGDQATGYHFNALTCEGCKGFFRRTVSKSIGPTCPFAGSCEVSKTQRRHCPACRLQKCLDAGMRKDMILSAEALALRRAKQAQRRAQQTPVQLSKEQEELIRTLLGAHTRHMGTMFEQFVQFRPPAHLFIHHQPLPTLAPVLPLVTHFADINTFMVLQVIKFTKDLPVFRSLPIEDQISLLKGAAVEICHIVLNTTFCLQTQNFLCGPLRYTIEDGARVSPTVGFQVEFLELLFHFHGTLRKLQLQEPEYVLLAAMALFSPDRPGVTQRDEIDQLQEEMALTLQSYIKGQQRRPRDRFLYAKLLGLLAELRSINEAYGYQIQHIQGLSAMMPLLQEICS
Thyrotropin receptor (Homo sapiens), sequence (P16473 whole entry, looked up): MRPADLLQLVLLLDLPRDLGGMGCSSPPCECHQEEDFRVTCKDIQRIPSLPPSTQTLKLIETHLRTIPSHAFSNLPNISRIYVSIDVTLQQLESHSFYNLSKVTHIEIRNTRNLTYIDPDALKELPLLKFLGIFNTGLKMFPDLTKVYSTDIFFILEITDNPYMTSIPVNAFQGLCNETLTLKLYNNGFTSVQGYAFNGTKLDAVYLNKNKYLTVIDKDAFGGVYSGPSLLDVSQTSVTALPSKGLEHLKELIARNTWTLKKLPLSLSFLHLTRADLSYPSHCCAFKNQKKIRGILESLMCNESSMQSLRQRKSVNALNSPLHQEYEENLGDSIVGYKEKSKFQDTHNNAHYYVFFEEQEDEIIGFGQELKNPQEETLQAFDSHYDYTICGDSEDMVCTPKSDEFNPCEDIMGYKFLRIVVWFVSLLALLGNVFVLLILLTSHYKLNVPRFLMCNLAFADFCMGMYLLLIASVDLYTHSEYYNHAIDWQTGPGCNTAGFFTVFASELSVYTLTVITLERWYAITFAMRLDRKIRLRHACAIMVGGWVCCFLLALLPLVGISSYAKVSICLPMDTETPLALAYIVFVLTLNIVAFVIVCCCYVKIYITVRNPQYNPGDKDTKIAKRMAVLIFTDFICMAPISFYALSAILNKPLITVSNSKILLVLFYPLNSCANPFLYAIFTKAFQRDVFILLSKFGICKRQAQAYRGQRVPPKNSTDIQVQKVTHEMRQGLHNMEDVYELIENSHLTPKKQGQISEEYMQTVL
Luciferin 4-monooxygenase (Photinus pyralis), sequence (P08659 whole entry, looked up): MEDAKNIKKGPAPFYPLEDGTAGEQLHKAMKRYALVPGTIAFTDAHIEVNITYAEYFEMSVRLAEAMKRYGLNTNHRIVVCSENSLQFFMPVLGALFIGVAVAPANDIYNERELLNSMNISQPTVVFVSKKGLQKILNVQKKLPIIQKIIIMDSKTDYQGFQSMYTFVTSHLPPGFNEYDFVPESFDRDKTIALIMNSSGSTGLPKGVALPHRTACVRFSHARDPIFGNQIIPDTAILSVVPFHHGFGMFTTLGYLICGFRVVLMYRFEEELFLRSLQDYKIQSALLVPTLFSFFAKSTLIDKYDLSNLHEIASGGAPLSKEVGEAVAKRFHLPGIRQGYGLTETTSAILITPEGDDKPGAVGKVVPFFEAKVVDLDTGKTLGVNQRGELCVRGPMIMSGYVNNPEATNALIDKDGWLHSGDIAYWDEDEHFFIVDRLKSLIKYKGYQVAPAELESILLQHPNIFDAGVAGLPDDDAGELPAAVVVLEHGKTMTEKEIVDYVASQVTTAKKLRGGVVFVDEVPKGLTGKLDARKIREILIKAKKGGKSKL

CCCCCCCCCC(=O)O
inactive: Potency [1] | Potency [2] | Potency [3] | Potency [4] | Potency [5] | Potency [6] | Potency [7] | Potency [8] | Potency [9] | outcome [10] | Potency [11] | Potency [12] | activity change, positive = activation [13] -1.8% and -5.57% | Potency [14] | Potency [15]

COCC(C)O (stereo not given)
inactive: Potency [1] | Potency [2] | Potency [3] | Potency [4] | Potency [5] | Potency [6] | Potency [7] | Potency [8] | Potency [9] | outcome [10] | Potency [11] | Potency [12] | activity change, positive = activation [13] -0.602% and 6.16% | Potency [16] | Potency [14] | Potency [15]

CC(=O)[C@@]1(O)CC[C@H]2[C@@H]3CCC4=CC(=O)CC[C@]4(C)[C@H]3CC[C@@]21C
inactive: Potency [1] | Potency [4] | Potency [7] | Potency [8] | Potency [9] | Potency [11] | Potency [16]

OCC1CCCO1 (stereo not given)
inactive: Potency [1] | Potency [2] | Potency [3] | Potency [17] | Potency [18] | Potency [4] | Potency [8] | Potency [9] | outcome [10] | Potency [11] | Potency [14] | Potency [15]

c1ccc2[nH]cnc2c1
inactive: Potency [1] | Potency [2] | Potency [3] | Potency [17] | Potency [18] | Potency [4] | Potency [8] | Potency [9] | outcome [10] | Potency [11] | Potency [14]

CCOC(=O)/C=C\C(=O)OCC
1.73% (inactive) and 0.529% (active): activity change, positive = activation [13]
inactive: Potency [1] | Potency [2] | Potency [3] | Potency [4] | Potency [5] | Potency [6] | Potency [7] | Potency [8] | Potency [9] | outcome [10] | Potency [11] | Potency [12] | Potency [16] | Potency [14] | Potency [15]

S=c1nc[nH]c2nc[nH]c12
active: Potency [17] 1.5 µM and 3.35 µM | Potency [14] 16.9 µM
inactive: Potency [19] | Potency [2] | Potency [18] | Potency [4] | Potency [7] | Potency [8] | outcome [10] | Potency [11] | Potency [16] | Potency [15]

Cc1cc(NS(=O)(=O)c2ccc(N)cc2)no1
inactive: Potency [1] | Potency [2] | Potency [3] | Potency [17] | Potency [18] | Potency [4] | Potency [7] | Potency [8] | Potency [11] | Potency [16] | Potency [15]

COC(=O)c1ccccc1O
19.3% (active) and 7.16% (inactive): activity change, positive = activation [13]
21.7 µM (active) and inactive: Potency [6]
inactive: Potency [1] | Potency [2] | Potency [3] | Potency [4] | Potency [5] | Potency [7] | Potency [8] | Potency [9] | outcome [10] | Potency [11] | Potency [12] | Potency [16]

COC(=O)Nc1nc2ccc(Sc3ccccc3)cc2[nH]1
inactive: Potency [1] | Potency [2] | Potency [3] | Potency [17] | Potency [4] | Potency [7] | Potency [8] | Potency [11]
active: Potency [18] 4.33 µM | Potency [14] 692 nM and 848 nM

CC1COc2ccccc2N1C(=O)C(Cl)Cl (stereo not given)
active: Potency [2] 27.3 µM | Potency [18] 48.5 µM
inactive: Potency [19] | Potency [17] | Potency [4] | Potency [7] | Potency [8] | Potency [9] | outcome [10] | Potency [11] | Potency [16]
